Assay results as given in PubChem BioAssay AID1159580 (chemical genetic matrix, 2015).
The campaign covered roughly 5,500 compounds. About 2,000 (36%) were called active. Another 18% or so got no clear call; they are omitted. Cut-off read from the data, not from the text of the source: active = normalized growth mostly below about 0.91 (no sharp cut-off); inconclusive = no clear call, values can overlap the other calls; inactive = mostly above about 0.92. The list shows a part of the results.

Assay: chemical genetic growth profiling, strain panel (AID 1159580);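 note: tested at 20 µM; growth read once vehicle control cultures reached saturation at 30 °C; 1 = growth at the plate median or of vehicle wells; lower values mean less growth of the strain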
Settings: S. cerevisiae deletion strains, growth OD
[1] = locus YDR150W, strain NUM1, stronger effect = lower value
[2] = locus YGR078C, strain PAC10, stronger effect = lower value
[3] = locus YNL153C, strain GIM3, stronger effect = lower value
[4] = locus YNL322C, strain KRE1, stronger effect = lower value
[5] = locus YPL055C, strain LGE1, stronger effect = lower value
[6] = locus YPL241C, strain CIN2, stronger effect = lower value
[7] = locus YCL061C, strain MRC1, stronger effect = lower value
[8] = locus YHR030C, strain SLT2, stronger effect = lower value

Measured: normalized growth

C[C@H]1C2Cc3ccc(O)cc3[C@]1(C)CCN2CC1CC1
inactive: locus YAL040C, strain CLN3, stronger effect = lower value 0.994 | locus YCL061C, strain MRC1 (second series), stronger effect = lower value 1.01 | [1] 1 | locus YDR363W, strain ESC2, stronger effect = lower value 1.02 | locus YER002W, strain NOP16, stronger effect = lower value 0.988 | [2] 1.01 | locus YGR229C, strain SMI1, stronger effect = lower value 1.05 | [3] 1.02 | locus YNL175C, strain NOP13, stronger effect = lower value 1.02 | locus YNL197C, strain WHI3, stronger effect = lower value 1.02 | locus YNL224C, strain SQS1, stronger effect = lower value 1 | [4] 1.02 | locus YOR083W, strain WHI5 (second series), stronger effect = lower value 1.04 | [5] 1.02 | [6] 1.01

O=C(O)CCC(=O)Nc1ccc(S(=O)(=O)Nc2nccs2)cc1
inactive: locus YAL021C, strain ccr4, stronger effect = lower value 1 | locus YAL026C, strain drs2, stronger effect = lower value 1 | locus YAL030W, strain snc1, stronger effect = lower value 1.03 | locus YBL061C, strain skt5, stronger effect = lower value 0.994 | locus YBR009C, strain hhf1, stronger effect = lower value 1.02 | locus YBR023C, strain chs3, stronger effect = lower value 0.993 | locus YBR171W, strain sec66, stronger effect = lower value 0.997 | locus YBR231C, strain swc5, stronger effect = lower value 0.996 | locus YBR279W, strain paf1, stronger effect = lower value 0.989 | locus YCL016C, strain dcc1, stronger effect = lower value 0.985 | [7] 0.996 | locus YCL069W, strain vba3, stronger effect = lower value 1 | locus YCR088W, strain abp1, stronger effect = lower value 0.994 | locus YDL005C, strain med2, stronger effect = lower value 0.987 | locus YDL040C, strain nat1, stronger effect = lower value 0.999 | locus YDR001C, strain nth1, stronger effect = lower value 1 | locus YDR069C, strain doa4, stronger effect = lower value 1 | locus YDR137W, strain rgp1, stronger effect = lower value 0.989 | locus YDR159W, strain sac3, stronger effect = lower value 0.922 | locus YDR195W, strain ref2 0.967 | locus YDR297W, strain sur2, stronger effect = lower value 1.01 | locus YDR334W, strain swr1, stronger effect = lower value 0.989 | locus YDR335W, strain msn5, stronger effect = lower value 0.992 | locus YDR392W, strain spt3, stronger effect = lower value 0.912 | locus YEL003W, strain gim4, stronger effect = lower value 1.02 | locus YEL037C, strain rad23, stronger effect = lower value 1.01 | locus YEL061C, strain CIN8 (second series), stronger effect = lower value 1.02 | locus YER015W, strain faa2, stronger effect = lower value 1 | locus YER016W, strain bim1, stronger effect = lower value 0.981 | locus YER111C, strain swi4, stronger effect = lower value 1.01 | locus YER155C, strain BEM2 (second series), stronger effect = lower value 0.981 | locus YFR010W, strain ubp6, stronger effect = lower value 1 | locus YGL167C, strain pmr1, stronger effect = lower value 0.995 | locus YGL173C, strain kem1, stronger effect = lower value 0.987 | locus YGL227W, strain vid30, stronger effect = lower value 0.994 | locus YGL240W, strain doc1, stronger effect = lower value 1 | locus YGL253W, strain hxk2, stronger effect = lower value 1 | locus YHR013C, strain ard1, stronger effect = lower value 0.983 | locus YHR027C, strain rpn1, stronger effect = lower value 0.991 | [8] 1.04 | locus YHR079C, strain IRE1, stronger effect = lower value 1.06 | locus YHR142W, strain chs7, stronger effect = lower value 1 | locus YJL092W, strain hpr5, stronger effect = lower value 1 | locus YJL095W, strain BCK1 (second series), stronger effect = lower value 0.996 | locus YJL095W, strain BCK1, stronger effect = lower value 1.01 | locus YJL115W, strain asf1, stronger effect = lower value 0.997 | locus YJL129C, strain trk1, stronger effect = lower value 0.994 | locus YJL154C, strain vps35, stronger effect = lower value 0.99 | locus YJL164C, strain tpk1, stronger effect = lower value 0.998 | locus YJL166W, strain qcr8, stronger effect = lower value 1 | locus YJL187C, strain SWE1, stronger effect = lower value 1.01 | locus YJR066W, strain TOR1, stronger effect = lower value 0.998 | locus YKL160W, strain elf1, stronger effect = lower value 1.01 | locus YKR026C, strain gcn3, stronger effect = lower value 1 | locus YKR091W, strain srl3, stronger effect = lower value 0.998 | locus YLL001W, strain dnm1, stronger effect = lower value 1.01 | locus YLL026W, stronger effect = lower value 0.987 | locus YLL041C, strain sdh2, stronger effect = lower value 1.01 | locus YLR027C, strain aat2, stronger effect = lower value 1.01 | locus YLR113W, strain HOG1, stronger effect = lower value 1.02 | locus YLR221C, strain rsa3, stronger effect = lower value 1 | locus YLR258W, strain gsy2, stronger effect = lower value 0.993 | locus YLR262C, strain YPT6 (second series), stronger effect = lower value 1.01 | locus YLR320W, strain mms22, stronger effect = lower value 0.976 | locus YLR342W, strain FKS1, stronger effect = lower value 1 | locus YLR357W, strain rsc2, stronger effect = lower value 0.991 | locus YLR370C, strain arc18, stronger effect = lower value 1 | locus YLR384C, strain iki3, stronger effect = lower value 1 | locus YML120C, strain ndi1, stronger effect = lower value 1.02 | locus YMR058W, strain fet3, stronger effect = lower value 1 | locus YMR125W, strain sto1, stronger effect = lower value 0.977 | locus YMR129W, stronger effect = lower value 0.977 | locus YMR205C, strain PFK2, stronger effect = lower value 0.985 | locus YMR231W, strain pep5, stronger effect = lower value 1 | locus YNL071W, strain lat1, stronger effect = lower value 1.01 | locus YNL183C, strain NPR1, stronger effect = lower value 0.968 | locus YNL209W, strain ssb2, stronger effect = lower value 1 | locus YNL248C, strain rpa49, stronger effect = lower value 1.02 | locus YNL322C, strain KRE1 (second series), stronger effect = lower value 0.966 | locus YNR049C, strain mso1, stronger effect = lower value 0.999 | locus YOR001W, strain rrp6, stronger effect = lower value 0.998 | locus YOR070C, strain gyp1, stronger effect = lower value 0.998 | locus YOR080W, strain dia2, stronger effect = lower value 0.987 | locus YOR083W, strain WHI5, stronger effect = lower value 0.938 | locus YOR106W, strain vam3, stronger effect = lower value 0.979 | locus YOR231W, strain MKK1, stronger effect = lower value 1.07 | locus YOR265W, strain rbl2, stronger effect = lower value 1.01 | locus YOR270C, strain vph1, stronger effect = lower value 1.03 | locus YOR290C, strain snf2, stronger effect = lower value 0.984 | locus YPL051W, strain arl3, stronger effect = lower value 0.995 | locus YPL078C, strain atp4, stronger effect = lower value 0.984 | locus YPL106C, strain sse1, stronger effect = lower value 0.944 | locus YPL240C, strain hsp82, stronger effect = lower value 0.995 | locus YPL256C, strain CLN2, stronger effect = lower value 1.01
active: locus YCL011C, strain gbp2, stronger effect = lower value 0.728

CC(=O)Nc1ccc(S(=O)(=O)Nc2ncccn2)cc1
inactive: locus YAL013W, strain DEP1, stronger effect = lower value 1.01 | locus YBR229C, strain ROT2, stronger effect = lower value 0.992 | [7] 1.02 | locus YDL101C, strain DUN1, stronger effect = lower value 0.995 | locus YDL134C, strain PPH21, stronger effect = lower value 0.997 | [1] 0.921 | locus YEL061C, strain CIN8, stronger effect = lower value 1.01 | [2] 1 | [8] 1.08 | locus YHR087W, strain rtc3, stronger effect = lower value 0.987 | locus YJR043C, strain POL32, stronger effect = lower value 1.01 | locus YJR075W, strain HOC1, stronger effect = lower value 0.994 | locus YLR039C, strain RIC1, stronger effect = lower value 1.02 | locus YLR058C, strain SHM2 (second series), stronger effect = lower value 1.03 | locus YLR085C, strain ARP6, stronger effect = lower value 0.958 | locus YLR262C, strain YPT6, stronger effect = lower value 1.13 | locus YML094W, strain GIM5, stronger effect = lower value 0.981 | locus YMR219W, strain ESC1, stronger effect = lower value 1 | locus YMR263W, strain SAP30, stronger effect = lower value 1 | locus YMR307W, strain GAS1, stronger effect = lower value 0.919 | [3] 1.01 | locus YNL298W, strain CLA4 (second series), stronger effect = lower value 1 | [4] 0.999 | locus YNR030W, strain Alg12, stronger effect = lower value 1.01 | [5] 0.92 | [6] 0.963 | locus YPR135W, strain CTF4, stronger effect = lower value 1.08
